Assay results from PubChem BioAssay (NCATS).
“And” between values parts separate entries of the source, which are not always exact repeats. Equal values may be shown once. Results filed as inconclusive are left out. Entries that show only a call come without a potency. The source made the active and inactive calls. Unless noted, the call rests on the fitted dose curve; in most records, active means well fitted curve in the direction sought with a large enough effect; inconclusive means small, poorly fitted or top-dose-only effect, or another doubt; inactive means no such curve, though single readings can be large; an effect the other way counts as inactive or inconclusive.

Experiments:
[1] = Cell Viability - SK-N-SH (AID 435; calls by dose curve;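 further: potency means the concentration at half of the fitted maximal effect; compound exposure lasted 40 h at 37 °C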); details: SK-N-SH neuroblastoma cell viability qHTS
Method in brief: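 CellTiter-Glo ATP luminescence, 20 min RT read; cells pre-plated 5 hr, compound 40 hr at 37 °C, 1500 cells/well, complete medium. Normalized DMSO = 0, 100 uM tamoxifen = 100% inhibition; Hill-fit AC50.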

[2] = Cell Viability - N2a (AID 540); details: N2a mouse neuroblastoma cell viability; at 92.2 µM (top of the series); further: nearly all actives have a fitted effect of over 45% in size
Method in brief: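 Mouse neuroblastoma N2a cells, 1500/well, exposed to compounds 40 h at 37 °C in complete medium. Viability measured as cellular ATP by CellTiter-Glo luminescence; AC50 from Hill fits of concentration-response.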

[3] = Cell Viability - SH-SY5Y (AID 544); details: SH-SY5Y neuroblastoma cell viability; viability change, negative = cytotoxic: at 92.2 µM (top of the series); further: nearly all actives have a fitted effect of over 55% in size
Method in brief: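 SH-SY5Y human neuroblastoma cells (1500/well) incubated 5 h, then compound-treated 40 h at 37 °C in complete medium. Viability read as intracellular ATP by CellTiter-Glo luminescence after 20 min; AC50 from Hill-equation fits of qHTS concentration-response.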

[4] = Cellular Toxicity (caspase-3) HepG2 (AID 654); details: HepG2 caspase-3 activation, luminescence, 0% = DMSO only, 100% = tamoxifen; series mostly up to 92.2 µM;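 further: cells exposed to compound for 16 hours before reading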
Method in brief: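 HepG2 cells (1500/well) were treated 16 h at 37 °C in complete medium, then caspase 3/7 activity was read by Caspase-Glo luminescence. Data were normalized to DMSO and 100 uM tamoxifen; AC50 came from Hill-equation fits of qHTS concentration-response.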

[5] = Cellular Toxicity (caspase-3) Hek293 (AID 664); details: HEK293 caspase-3 activation, DMSO = 0%, 100 µM tamoxifen = 100%; series mostly up to 92.2 µM;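 further: cells exposed to compound for 16 h at 37 °C before readout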
Method in brief: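 HEK293 cells in complete medium treated 16 h at 37 °C, then Caspase-Glo 3/7 luminescence read after 20 min at room temperature. Normalized to DMSO and 100 uM tamoxifen; AC50 from Hill fit of concentration-response.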

[6] = Cellular Toxicity (caspase-3) NIH 3T3 (AID 666); details: NIH 3T3 caspase-3 activation, apoptosis/toxicity, 0% DMSO, 100% is 100 µM tamoxifen; series mostly up to 92.2 µM;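 further: caspase signal read after 16 h compound exposure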
Method in brief: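 Mouse NIH 3T3 fibroblasts (1000/well) treated 16 h at 37 C; caspase-3/7 activity measured by Caspase-Glo 3/7 luminescence after 20 min. Normalized to DMSO and 100 uM tamoxifen; AC50 from Hill fits.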

[7] = Cell Viability - LYMP1-002 - Assay at 16 hr (AID 948); details: LYMP1-002 lymphoblastoid cell viability; series mostly up to 92.2 µM
Method in brief: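 LYMP1-002 human lymphoblastoid cells, 2500/well; 5 hr 37 C; cpd 16 hr 37 C; CellTiter-Glo 30 min RT; luminescence (ATP). Concentration-response, Hill-fit AC50. Pos ctrl tetraoctylammonium bromide.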

[8] = MultiTox-Fluor Cytotoxicity Assay - LYMP1-002 - Live Cells (AID 955); details: LYMP1-002 lymphoblastoid live-cell protease fluorescence viability; series mostly up to 46.1 µM;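 further: cells exposed to compound for 16 hours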
Method in brief: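 Human lymphoblastoid LYMP1-002 cells, 2500/well, treated 16 h at 37 C in complete medium. Live-cell protease activity via GF-AFC fluorescence (Ex/Em 405/510) after 60 min reagent incubation; AC50 from Hill fits.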

[9] = MultiTox-Fluor Cytotoxicity Assay - LYMP1-003 - Live Cells (AID 962); details: LYMP1-003 lymphoblastoid cells, MultiTox-Fluor live-cell protease fluorescence; series mostly up to 92.2 µM;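 further: cells exposed to compound for 16 hours at 37 °C; cytotoxic hits lower the live-cell protease signal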
Method in brief: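 LYMP1-003 lymphoblastoid cells, 2500/well in complete medium, treated 16 h at 37 C; live-cell protease cleavage of GF-AFC read by fluorescence (Ex/Em 405/510) after 60 min reagent; AC50 from Hill fits of concentration-response.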

[10] = Cell Viability - LYMP1-003 - Assay at 24 hr (AID 963); details: LYMP1-003 lymphoblastoid cell viability; series mostly up to 92.2 µM
Method in brief: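 Human lymphoblastoid LYMP1-003 cells, 2500/well, treated 24 h at 37 C in complete medium. Viability read as intracellular ATP by CellTiter-Glo luminescence after 30 min at room temperature; AC50 from Hill-equation fits of qHTS concentration-response.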

[11] = Cell Viability - LYMP2-015 (AID 971); details: LYMP2-015 lymphoblastoid cell viability; series mostly up to 92.2 µM; further: nearly all actives have a fitted effect of over 55% in size
Method in brief: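 LYMP2-015 human lymphoblastoid cells (2500/well) in complete medium, compound-treated 24 h at 37 C; viability read as cellular ATP by CellTiter-Glo luminescence after 30 min at room temperature. AC50 from Hill-equation fits of qHTS concentration-response data.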

[12] = Cell Viability - LYMP2-025 (AID 976); details: LYMP2-025 lymphoblastoid cell viability; series mostly up to 92.2 µM
Method in brief: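 Human lymphoblastoid LYMP2-025 cells, 2500/well, exposed 24 h at 37 C in complete medium in 1536-well qHTS. Viability as cellular ATP by CellTiter-Glo luminescence; AC50 from Hill fits of concentration-response data.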

[13] = Cell Viability - LYMP2-002 (AID 977); details: LYMP2-002 lymphoblastoid cell viability, qHTS; series mostly up to 92.2 µM;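 further: compound exposure lasted 24 h at 37 °C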
Method in brief: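 Cytotoxicity is scored as concentration-dependent loss of cellular ATP in a human lymphoblastoid line after 24 hr compound treatment at 37 C. AC50 is obtained by modelling concentration-response data with the Hill equation.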

[14] = Cell Viability - LYMP2-006 (AID 978); details: LYMP2-006 lymphoblastoid cell viability, qHTS; series mostly up to 92.2 µM;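 further: cells exposed to compound for 24 hours; nearly all actives have a fitted effect of over 60% in size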
Method in brief: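 qHTS, 1536-well; 2500 cells/well, 5 hr 37 C; cpd 24 hr 37 C; CellTiter-Glo 30 min RT; luminescence. Tetraoctylammonium bromide pos. ctrl. AC50 via Hill eqn.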

[15] = Cell Viability - LYMP2-008 (AID 980); details: LYMP2-008 lymphoblastoid cell viability, qHTS; series mostly up to 92.2 µM; further: nearly all actives have a fitted effect of over 60% in size
Method in brief: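 LYMP2-008 lymphoblastoid cells (2500/well) plated 5 h, then treated 24 h at 37 C in complete medium. Viability read as intracellular ATP by CellTiter-Glo luminescence after 30 min at room temperature; AC50 from Hill fits.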

[16] = Cell Viability - LYMP1-002 - Assay at 24 hr (AID 993); details: LYMP1-002 lymphoblastoid cells viability; series mostly up to 92.2 µM
Method in brief: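 Human lymphoblastoid LYMP1-002 cells (2500/well) treated 24 h at 37 °C; viability as intracellular ATP by CellTiter-Glo luminescence. Tetraoctylammonium bromide as positive control; AC50 from Hill-equation fits of qHTS concentration-response.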

[17] = Cell Viability - LYMP1-002 - Assay at 40 hr (AID 994); details: LYMP1-002 lymphoblastoid cell viability; series mostly up to 92.2 µM; further: nearly all actives have a fitted effect of over 60% in size
Method in brief: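 LYMP1-002 human lymphoblastoid cells (2500/well, complete medium) were treated with compounds for 40 hr at 37 C. Intracellular ATP was measured by CellTiter-Glo luminescence, and AC50 values came from Hill-equation fits of concentration-response data; tetraoctylammonium bromide was the positive control.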

[18] = qHTS assay for small molecule antagonists of retinoid X receptor alpha signaling (AID 588546; active means well fitted inhibition curve with a large enough effect in the signal ratio, with a control signal flat, not every such curve was filed as active; the % refers to the signal ratio;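 further: cells stimulated with 9-cis-retinoic acid as agonist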); details: HEK293T RXRa-UAS-bla, beta-lactamase ratio, antagonist mode; measured here: W530 green channel, cytotoxicity proxy
Method in brief: (§1)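 Beta-lactamase reporter inhibition, read as CCF4 fluorescence ratio (ex 405, em 460/530 nm) after 2 h at RT. HEK293T UAS-bla cells, 2500/well, were stimulated with 9-cis-RA at 500 or 100 nM final alongside test compound for 18 h at 37 C.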

[19] = biological target: Retinoic acid receptor RXR-alpha (Homo sapiens) (UniProt P19793); assay: as above; details: HEK293T RXRa-UAS-bla, beta-lactamase ratio, antagonist mode
Method in brief: as §1

[20] = qHTS assay for small molecule agonists of the antioxidant response element (ARE) signaling pathway measured by Nrf2-dependant transcriptional activity (AID 720636; active means well fitted curve in the direction sought with a large enough effect in the repeat runs; an effect the other way counts as inactive or inconclusive;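 further: HepG2 cells with an ARE-driven luciferase reporter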); details: ARE-luc HepG2, Nrf2 luciferase reporter, 16 h; series mostly up to 92.4 µM
Method in brief: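 Nrf2-dependent transcription is measured in ARE-luc HepG2 cells: compound is applied for 16 hr at 37 C after a 6 hr attachment period, and luciferase activity is quantified by luminescence using ONE-Glo.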

Chain of Retinoic acid receptor RXR-alpha (Homo sapiens) (P19793 whole entry, looked up): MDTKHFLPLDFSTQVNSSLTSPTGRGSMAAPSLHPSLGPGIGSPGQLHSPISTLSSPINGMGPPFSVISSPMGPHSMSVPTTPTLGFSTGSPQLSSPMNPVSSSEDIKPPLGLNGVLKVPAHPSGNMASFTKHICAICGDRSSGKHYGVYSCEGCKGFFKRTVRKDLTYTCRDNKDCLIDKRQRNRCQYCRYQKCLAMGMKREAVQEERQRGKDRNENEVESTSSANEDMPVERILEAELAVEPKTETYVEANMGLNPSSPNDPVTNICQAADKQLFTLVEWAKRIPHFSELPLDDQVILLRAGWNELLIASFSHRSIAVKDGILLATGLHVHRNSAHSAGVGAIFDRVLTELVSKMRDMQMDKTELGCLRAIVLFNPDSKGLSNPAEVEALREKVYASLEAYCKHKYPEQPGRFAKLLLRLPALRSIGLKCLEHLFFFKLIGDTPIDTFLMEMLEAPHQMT

SMILES	Potency [1]	activity change, negative = cytotoxicity [2]	Potency [3]	outcome [4]	outcome [5]	outcome [6]	Potency [7]	outcome [8]	Potency [9]	Potency [10]	Potency [11]	Potency [12]	Potency [13]	Potency [14]	Potency [15]	Potency [16]	Potency [17]	max response [18]	max response [19]	outcome [20]
OCC1CO1 (stereo not given)	> 92 µM (inactive)	-10.8% (inactive)	inactive	inactive	inactive	inactive	inactive	inactive	inactive	inactive	inactive	inactive	inactive	inactive	inactive	inactive	inactive	2.41% and -5.17%	13.7% (inactive) and -0.419% (inactive)	inactive
CCOc1ccc(N)cc1	> 92 µM (inactive)	-4.95% (inactive)	inactive	inactive	inactive	inactive	inactive	inactive	inactive	inactive	inactive	inactive	inactive	inactive	inactive	inactive	inactive	-4.66%	-3.13% (inactive)	inactive
C=C(C)C(=O)OCC1CO1 (stereo not given)	> 92 µM (inactive)	-4.08% (inactive)	inactive	inactive	inactive	inactive	inactive	inactive	inactive	inactive	inactive	inactive	inactive	inactive	inactive	inactive	inactive	-2.75%	4.24% (inactive)	inactive
Cc1ccc(O)c(C)c1	> 92 µM (inactive)	1.99% (inactive)	inactive	inactive	inactive	inactive	inactive	inactive	inactive	inactive	inactive	inactive	inactive	inactive	inactive	inactive	inactive	-12.5% and -7.89% and -6.08%	0.533% (inactive) and 0.504% (inactive) and 10.6% (inactive)	inactive
C=CC(=O)OCC	> 92 µM (inactive)	-4.3% (inactive)	inactive	inactive	inactive	inactive	inactive	inactive	inactive	inactive	inactive	inactive	inactive	inactive	inactive	inactive	inactive	-8.36%	4.16% (inactive)	inactive
CCC[CH2][Sn]([Cl])([Cl])[Cl]	> 92 µM (inactive)	12.4% (inactive)	inactive	inactive	inactive	inactive	inactive	inactive	inactive	inactive	inactive	inactive	inactive	inactive	inactive	inactive	inactive	-9.08% and -6.63%	-1.26% (inactive) and -2.57% (inactive)	inactive
